Pf growth 96h: P. falciparum growth inhibition at 96 hours. P. falciparum luciferase reporter growth, 96 h. Potency, µM (doses to about 28.7 µM), inactives show at the highest dose activity change, negative = inhibition, actives largely listed as inhibitors. 6.9% of 320,000 active; also: potency is read from the fitted curve at half-maximal effect
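Delayed-death screen, second-generation endpoint: infected erythrocytes, 2% hematocrit, 0.05% parasitemia final; 96 hours at 37 C, 5% CO2; luciferase detection reagent; luminescence decrease equals reduced growth.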
HCV inhibitor: HCV inhibition; Huh7.5.1 HCVcc-Cre infection, luciferase reporter, 44 h; Potency, µM (doses to about 41.8 µM), without a hit: top-dose activity change, negative = inhibition, actives largely listed as inhibitors; 3.4% of 340,000 active; AID 651820; also: potency is read from the fitted curve at half-maximal effect
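Infectious HCVcc-Cre (~0.5 moi) was added to cells just after compound, with cells seeded 4 h earlier at 1,000 per well. Luciferase activity after 44 h culture reported infection; substrate was incubated 15 min at room temperature before reading.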
Pf growth 48h: P. falciparum growth inhibition at 48 hours (one generation); Potency, µM (series often up to 28.7 µM), for inactives: at the top dose activity change, negative = inhibition, usual class: inhibitors; 5.9% of 310,000 active; P. falciparum luciferase growth in erythrocytes, 48 h; also: potency is read from the fitted curve at half-maximal effect
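Compounds are pin-transferred into medium, infected erythrocytes (2% hematocrit, 0.1% parasitemia final) are added, and plates sit one parasite generation at 37 C in 5% CO2. Detection reagent is then added and luminescence measured.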
HCMV inh: blocks human cytomegalovirus replication | AID 1259415 | activity change, negative = inhibition, % at 57.5 µM | HFF cells, HCMV-luciferase reporter, 72 h; stronger effect = lower value | 4.5% of 410,000 active; in the data active = activity change below about -60%; inconclusive = no clear call, values can overlap the other calls; inactive = above about -39%
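After 16 h attachment at 37C, HFF cells received test compound and HCMV-luciferase (1 PFU/cell); reporter luminescence read 72 h later, data normalized against buffer-only and known inhibitor Salinomycin.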
Numbers without * were called inactive; ? = inconclusive; nt = no result shown. Most compounds without a hit are left out; they make up all but 13% or so of the library. Unless noted, calls follow the shape of the dose curve; as a rule, active = well fitted inhibition curve with a large enough effect; inconclusive = small, poorly fitted or top-dose-only effect, or another doubt; inactive = no such curve, though single readings can be large or run the other way. % is scaled to controls: 0 for no effect and ±100 for the full control effect.

SMILES | Pf growth 96h | HCV inhibitor | Pf growth 48h | HCMV inh
COc1ccc(-n2ncc3c(NC(C)C)ncnc32)cc1 | -4.5% | ? | 75.5% | 130.0
Cn1c(=O)c2c(nc(Oc3ccc4c(c3)OCO4)n2Cc2ccc(F)cc2)n(C)c1=O | ? | 13.3% | -6.2% | -21.2
N#Cc1cc(C#N)c(SCC(=O)N2CC(=O)Nc3ccccc32)nc1N | ? | ? | ? | -15.2
COc1ccccc1N(C)S(=O)(=O)c1ccc(C(=O)Nc2cccc(Br)c2)cc1 | nt | 12.6µM* | nt | 46.1
Cc1cc(=O)oc(C)c1C(=O)N1CCN(C(c2ccccc2)c2ccccc2)CC1 | 9.28µM* | ? | 13.1µM* | -0.4
CCCCOc1ccc(NC(=O)Cn2nnnc2-c2ccccc2F)cc1 | nt | nt | nt | 9.9
Cc1ccc2nc(NC(=O)C3CCCN(S(=O)(=O)c4cccnc4)C3)sc2c1 (centres undefined) | 8.2% | ? | 13.1µM* | -38.7
COc1ccc(-c2cc(C(=O)Nc3c(Cl)cc(Cl)cc3Cl)c3ccccc3n2)cc1OC | ? | -22.5% | 13.1µM* | -13.7
CCOc1ccc(N2CSC3=C(C#N)C(c4ccco4)CC(=O)N3C2)cc1 (centres undefined) | ? | 0.1% | nt | 18.6
O=C(NCc1ccco1)c1ccc(COc2cc(Cl)ccc2Cl)cc1 | ? | ? | 5.22µM* | 6.9
COC(=O)c1ccc(NC(=O)c2nc(S(=O)(=O)Cc3cccc(C)c3)ncc2Cl)cc1 | -19.0% | ? | 17.6% | -101.3*
Cc1ccc(OCC(=O)Nc2ccc3c(c2)OCCO3)cc1C | ? | -4.9% | 236.9% | -63.1*
COc1ccc(N2CC3=C(C2=O)C(c2ccc(O)c(OC)c2)NC(=O)N3C)cc1 (centres undefined) | nt | nt | nt | -5.2
O=C(Nc1cccc(O)c1)N1CCOCC1 | 11.7µM* | 4.3% | 39.7% | -22.8
CC(CC(=O)N1CCN(c2ccccc2)CC1)S(=O)(=O)c1ccc2c(c1)NC(=O)CO2 (centres undefined) | 5.86µM* | ? | -4.6% | ?
CC(=O)c1cccc(NC(=O)c2ccc([N+](=O)[O-])o2)c1 | nt | ? | nt | -86.5*
Nc1c(C(=O)NCc2ccco2)nnn1CC(=O)Nc1ccc2c(c1)OCO2 | ? | 8.2% | 11.7µM* | -15.9
O=C(Nc1ccc(Br)c2ccccc12)c1ccc2ccccc2c1O | 9.28µM* | ? | 11.7µM* | -100.1*
CC(=O)Nc1ccc(C(=O)CSc2nnc(-c3ccc(O)cc3)n2CC2CCCO2)cc1 (centres undefined) | -5.8% | 18.6% | nt | 38.8
COc1cccc(CN2CCC(C(=O)Nc3ccc(-c4cccc(C)c4)cc3)CC2)c1O | 0.2% | 10µM* | ? | -13.4
Cc1[nH]cnc1C(=O)N/N=C/c1ccc([N+](=O)[O-])s1 | 1.85µM* | ? | ? | -90.4*
CCc1cc(C(=O)OC)c(NC(=O)CN2CCN(C(=O)C3CCCO3)CC2)s1 (centres undefined) | 0.657µM* | nt | ? | 6.6
NS(=O)(=O)c1ccc(O)c(NC(=O)c2ccc([N+](=O)[O-])o2)c1 | 10.4µM* | 14.0% | 7.38µM* | ?
CCOC(=O)c1ccc(NC(=O)NCCc2ccccc2OC)cc1 | ? | -24.3% | ? | -21.7
O=C(/C=C\Nc1ccc2c(c1)OCO2)c1ccccn1 | ? | 14.5% | 67.0% | -80.9*
SMILES | Pf growth 96h | HCV inhibitor | Pf growth 48h | HCMV inh
Cc1ccsc1/C=N/N=C/c1sccc1C | 8.28µM* | -9.7% | 487.8% | 111.3
O=C(O)CSCCn1cccn1 | 13.1µM* | 6.3% | 23.1% | -3.0
Cc1ccc(C(=O)c2cc(C)sc2NC(=O)CN2CCN(C(=O)c3ccco3)CC2)cc1 | 7.4% | 12.6µM* | 1.31µM* | 5.3
CCc1ccc(NC(=O)c2nnn(Cc3cccc(C(F)(F)F)c3)c2N)cc1 | nt | nt | nt | -8.7
COc1ccc(CNC(=O)CCC2N=C3c4ccccc4N=C(SCC(=O)NCC4CCCO4)N3C2=O)cc1 (centres undefined) | 13.1µM* | 5.8% | ? | ?
COc1cc(NC(=O)C(Cc2ccccc2)NS(=O)(=O)c2cccs2)cc(OC)c1 (centres undefined) | nt | nt | nt | 8.4
COC(=O)c1ccc(-c2csc(NC(=O)c3c(C)noc3C)n2)cc1 | 38.5% | ? | 38.3% | -24.7
COc1ccc(OC)c(C(c2nnnn2CCc2ccccc2)N2CCN(c3ccccc3)CC2)c1 (centres undefined) | nt | ? | 9.28µM* | -11.7
CC(=O)NCCC(=O)N(Cc1ccccc1)c1nc2c(C)cccc2s1 | ? | -5.9% | 7.38µM* | 22.0
CCOc1ccc(C(=O)N2CCC(c3nc4ccccc4o3)CC2)cc1 | nt | nt | nt | 5.4
CC(C)(C)OC(=O)NCCCC[C@H](NC(=O)c1nc[nH]c1C(=O)NCc1ccc(CNC(=O)OC(C)(C)C)cc1)C(=O)OC(C)(C)C | 11.7µM* | ? | ? | -9.9
CN1CCC(N2CCN(C3CN(Cc4cn(Cc5cccc(C(F)(F)F)c5)nn4)S(=O)(=O)C3)CC2)CC1 (centres undefined) | nt | nt | nt | -3.3
COc1ccc(CC(=O)N2CCc3ccccc3C2)cc1 | 8.28µM* | -7.0% | 11.7% | nt
CCCc1cc(=O)[nH]c2nnc(SCC)n12 | nt | nt | nt | 38.1
O=C(c1cccs1)N1CCN(S(=O)(=O)c2ccc(F)cc2)CC1 | 0.465µM* | 0.2% | -3.4% | -33.7
COc1ccc(CNC(=O)Cn2c(=O)nc(-c3ccccc3F)c3cc(Cl)ccc32)cc1OC | nt | nt | nt | 1.0
COc1ccc(C(=O)NC2CC2)cc1OC1CCN(Cc2ccccc2O)CC1 | 132.6% | nt | ? | -12.1
Cc1nc2cc(-c3ccsc3-n3c(C)ccc3C)[nH]n2c(=O)c1Cl | 14.7µM* | 19.5% | nt | -12.5
CCN1CCN(c2oc(-c3ccccc3)nc2S(=O)(=O)c2ccc(C)cc2)CC1 | 11.7µM* | ? | 13.1µM* | -4.9
CCNC(=O)OCCC12CC3CC(CC(C3)C1)C2 | ? | 31.9% | 4.6% | 32.7
Cc1ccccc1CN1CCCC(C(=O)Nc2ccc(-c3ccn[nH]3)cc2)C1 (centres undefined) | 0.6% | ? | ? | -63.3*
COCCCNC(=O)C1CCCN(S(=O)(=O)c2cccc3nsnc23)C1 (centres undefined) | -18.5% | 28.6% | 9.0% | -24.0
CCOc1ccc(CCNC(=O)Cn2nc(C)n3c(cc4occc43)c2=O)cc1OCC | nt | nt | nt | -1.0
Cc1c(C(=O)N2CCC3(CC2)OCCO3)oc2ccccc12 | 38.1% | 7.2% | 7.5% | -20.7
CC(=O)c1cccc(NC(=O)NCc2ccc3c(c2)OCO3)c1 | 3.7µM* | -8.7% | 1.3% | -1.7
SMILES | Pf growth 96h | HCV inhibitor | Pf growth 48h | HCMV inh
CCOC(=O)c1ccc(NC(=O)Nc2ccc(OC)c(OC)c2)cc1 | 12.8% | 25.1µM* | ? | ?
Cc1ccc(CNC(=O)Nc2cn(CC(C)C)c(=O)c3ccccc23)cc1 | nt | nt | nt | 14.7
Cc1cccc(NC(=O)C(=O)NCC(c2cccnc2)N2CCc3ccccc3C2)c1C (centres undefined) | nt | nt | nt | -3.7
CC(=O)c1cccc(NC(=O)c2nc3ccccc3nc2N2CCCCC2)c1 | nt | nt | nt | 20.2
CN(C)S(=O)(=O)c1cccc(C(=O)OCC(=O)Nc2sccc2C(N)=O)c1 | 3.7µM* | ? | 1.85µM* | 34.9
CCCCNC(=O)c1nc2ncc(Br)cn2n1 | 44.8% | 4.9% | 28.3% | -27.8
CN(C(=O)CSc1nnc(-c2ccc([N+](=O)[O-])cc2)o1)c1ccccc1 | nt | nt | nt | 1.1

High-throughput results (PubChem)
